Reference: PubChem BioAssay (NCATS)
Where “and” joins values, the source holds several entries; their conditions need not be identical. Equal entries are not always repeated. Results filed as inconclusive are left out. Calls of active or inactive are those of the source. Unless noted, calls follow the shape of the dose curve; as a rule, active = well fitted curve in the direction sought with a large enough effect; inconclusive = small, poorly fitted or top-dose-only effect, or another doubt; inactive = no such curve, though single readings can be large; an effect the other way counts as inactive or inconclusive.

How the values were obtained:
[1] = Primary qHTS for small molecule stabilizers of the endoplasmic reticulum resident proteome: Secreted ER Calcium Modulated Protein (SERCaMP) assay (AID 1508630); also: % is scaled to controls: 0 for no effect and ±100 for the full control effect
How it was run: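 GLuc-SERCaMP-expressing SH-SY5Y cells, pretreated 16 h with compound, are challenged with thapsigargin to empty ER calcium stores; after 4 h, coelenterazine is added directly to the medium and luminescence is imaged.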

[2] = A High-Content qHTS Against Drug Library for the Identification of Small Molecules that Inhibit DYT1 Early Onset Primary Dystonia-Associated Cell Pathology (AID 1645839; calls by dose curve)
How it was run: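 In this high-content image screen, delE TorsinA mislocalization in inducible Flp-In 293 cells is scored as %pathology, with cell count serving as the counterscreen. Compound exposure lasts 48 h under tetracycline induction in reduced-serum medium.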

[3] = biological target: Cytochrome P450 2D6 (Homo sapiens) (UniProt P10635); assay: Cytochrome P450 family 2 subfamily D member 6 (CYP2D6) small molecule antagonists: luciferase biochemical (cell-free) qHTS assay (AID 1645840; active = well fitted curve in the direction sought with a large enough effect in the repeat runs; an effect the other way counts as inactive or inconclusive; also: nearly all actives have a fitted effect of over 55% in size; also: potency is read from the fitted curve at half-maximal effect)
How it was run: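 P450-Glo luminescent screen: recombinant CYP2D6 enzyme–proluciferin substrate mix preincubated with compound 10 min at room temperature, then NADPH regeneration added for 1 h at room temperature. Detection reagent added for 20 min; luciferin light read as relative luminescence units.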

[4] = biological target: Cytochrome P450 2C9 (Homo sapiens) (UniProt P11712); assay: Cytochrome P450 family 2 subfamily C member 9 (CYP2C9) small molecule antagonists: luciferase biochemical (cell-free) qHTS assay (AID 1645842; active = well fitted curve in the direction sought with a large enough effect in the repeat runs; an effect the other way counts as inactive or inconclusive; also: nearly all actives have a fitted effect of over 55% in size; also: potency is read from the fitted curve at half-maximal effect; as to activity change, negative = inhibition: % is scaled to controls: 0 for no effect and ±100 for the full control effect)
How it was run: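 Luminescence, after 20 min with luciferin detection reagent, reflected CYP2C9 turnover during a 1 h NADPH-driven reaction at 37C. Enzyme-substrate mix contained 0.4% bovine serum albumin and was preincubated with compound 10 min at room temperature.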

Papain (Carica papaya) = Papain (Carica papaya) (UniProt P00784); assay: Primary qHTS assay for inhibitors of the protease papain (AID 1645873);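 also: papain turnover of Z-FR-AMC read as the AMC fluorescence gain over 10 min; % is scaled to controls: 0 for no effect and ±100 for the full control effect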
[5] = Primary qHTS for inhibitors of nuclear receptor binding SET domain protein 2 (NSD2) in an isogenic RCH-ACV NSD2 p.E1099K mutant (9B) (AID 1645876); also: nearly all actives have a fitted effect of over 70% in size
[6] = Primary qHTS for inhibitors of nuclear receptor binding SET domain protein 2 (NSD2) in an RCH-ACV wild type WT cells (2C) (AID 1645877); also: nearly all actives have a fitted effect of over 70% in size; as to activity change, negative = cell killing: % is scaled to controls: 0 for no effect and ±100 for the full control effect
[7] = biological target: Catechol O-methyltransferase (Homo sapiens) (UniProt P21964); assay: Confirmatory Screen for Target Class Profiling of Small Molecule Inhibitors of Methyltransferases (AID 1745852; calls by dose curve); conditions: MTase-Glo luminescence, SAH detection, recombinant enzyme; measured here: COMT max response; stronger effect = lower value
[8] = biological target: Guanidinoacetate N-methyltransferase (Homo sapiens) (UniProt Q14353); assay: as above; conditions: MTase-Glo luminescence, SAH detection, recombinant enzyme; at 57.3 µM (top of the series)
[9] = biological target: Nicotinamide N-methyltransferase (Homo sapiens) (UniProt P40261); assay: as above; conditions: MTase-Glo luminescence, SAH detection, recombinant enzyme; measured here: NNMT max response; stronger effect = lower value
[10] = biological target: Rap guanine nucleotide exchange factor 3 (Homo sapiens) (UniProt O95398); assay: Confirmatory qHTS for antagonist of cAMP-regulated guanine nucleotide exchange factor 3 (EPAC1) (AID 1645880);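 also: plate controls were DMSO only for no effect and full effect of the ATA control for full effect; nearly all actives have a fitted effect of over 55% in size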
How it was run: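 Nucleotide exchange uses 100 nM EPAC1, 250 nM RAP1B-BODIPY-GDP and 50 uM GDP, with compounds in a concentration-titration series. After 5 min at room temperature, fluorescence (480 nm ex/540 nm em) is read every 5 min for 30 min. Data are normalized to control ATA and DMSO.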

[11] = biological target: Rap guanine nucleotide exchange factor 3 (Homo sapiens) (UniProt O95398); assay: Confirmatory qHTS for agonist of cAMP-regulated guanine nucleotide exchange factor 3 (EPAC1) (AID 1645881);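 also: EPAC1 catalysed release of BODIPY-GDP from Rap1B seen as fluorescence loss; 100% = effect of cAMP agonist control; nearly all actives have a fitted effect of over 75% in size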
[12] = biological target: Rap guanine nucleotide exchange factor 4 (Homo sapiens) (UniProt Q8WZA2); assay: Confirmatory qHTS for agonist of cAMP-regulated guanine nucleotide exchange factor 4 (EPAC2) (AID 1645884);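 also: nucleotide exchange releases bodipy-GDP from Rap1 and this lowers its fluorescence; % is scaled to controls: 0 for no effect and ±100 for the full control effect; nearly all actives have a fitted effect of over 65% in size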
[13] = biological target: Rap guanine nucleotide exchange factor 4 (Homo sapiens) (UniProt Q8WZA2); assay: Confirmatory qHTS for antagonist of cAMP-regulated guanine nucleotide exchange factor 4 (EPAC2) (AID 1645885); also: % is scaled to controls: 0 for no effect and ±100 for the full control effect; nearly all actives have a fitted effect of over 25% in size

Cytochrome P450 2D6 (Homo sapiens), sequence (P10635 whole entry, looked up): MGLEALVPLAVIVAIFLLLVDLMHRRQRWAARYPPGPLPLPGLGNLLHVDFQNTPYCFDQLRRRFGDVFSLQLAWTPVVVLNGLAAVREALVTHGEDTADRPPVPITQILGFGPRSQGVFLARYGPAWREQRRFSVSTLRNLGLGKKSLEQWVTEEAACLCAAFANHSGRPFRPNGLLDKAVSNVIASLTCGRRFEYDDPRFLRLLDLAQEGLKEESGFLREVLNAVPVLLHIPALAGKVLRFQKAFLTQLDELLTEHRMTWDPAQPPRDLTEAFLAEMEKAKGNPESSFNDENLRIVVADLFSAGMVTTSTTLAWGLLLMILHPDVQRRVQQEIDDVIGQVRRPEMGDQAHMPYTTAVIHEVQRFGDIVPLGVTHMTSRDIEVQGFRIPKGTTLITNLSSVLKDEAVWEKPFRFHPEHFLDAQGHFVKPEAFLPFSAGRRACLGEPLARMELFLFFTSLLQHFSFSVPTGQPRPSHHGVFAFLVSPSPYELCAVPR
Papain (Carica papaya), sequence (P00784 whole entry, looked up, the tested form may be a part): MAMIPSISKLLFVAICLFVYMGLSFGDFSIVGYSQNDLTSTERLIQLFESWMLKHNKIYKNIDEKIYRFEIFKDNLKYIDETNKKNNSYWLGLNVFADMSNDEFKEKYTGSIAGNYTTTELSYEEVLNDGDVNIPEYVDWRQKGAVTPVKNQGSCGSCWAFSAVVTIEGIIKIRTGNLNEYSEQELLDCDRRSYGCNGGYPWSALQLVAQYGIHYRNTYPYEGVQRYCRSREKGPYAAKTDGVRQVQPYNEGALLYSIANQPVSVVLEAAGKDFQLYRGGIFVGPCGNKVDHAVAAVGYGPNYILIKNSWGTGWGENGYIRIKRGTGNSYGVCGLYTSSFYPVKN
Cytochrome P450 2C9 (Homo sapiens), sequence (P11712 whole entry, looked up): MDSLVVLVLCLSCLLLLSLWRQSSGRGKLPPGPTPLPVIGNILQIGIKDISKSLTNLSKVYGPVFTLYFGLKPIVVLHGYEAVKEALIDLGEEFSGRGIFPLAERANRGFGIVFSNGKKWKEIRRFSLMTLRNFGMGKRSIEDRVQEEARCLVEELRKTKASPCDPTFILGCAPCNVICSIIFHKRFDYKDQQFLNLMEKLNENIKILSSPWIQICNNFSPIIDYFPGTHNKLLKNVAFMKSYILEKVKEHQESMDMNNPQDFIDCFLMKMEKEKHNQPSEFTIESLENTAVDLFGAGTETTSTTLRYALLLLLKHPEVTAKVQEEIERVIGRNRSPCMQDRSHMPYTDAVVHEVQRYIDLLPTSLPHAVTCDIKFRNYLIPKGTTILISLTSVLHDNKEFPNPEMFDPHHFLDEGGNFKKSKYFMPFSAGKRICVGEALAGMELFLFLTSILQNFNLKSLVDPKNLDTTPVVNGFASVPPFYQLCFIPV
Rap guanine nucleotide exchange factor 4 (Homo sapiens), sequence (Q8WZA2 whole entry, looked up): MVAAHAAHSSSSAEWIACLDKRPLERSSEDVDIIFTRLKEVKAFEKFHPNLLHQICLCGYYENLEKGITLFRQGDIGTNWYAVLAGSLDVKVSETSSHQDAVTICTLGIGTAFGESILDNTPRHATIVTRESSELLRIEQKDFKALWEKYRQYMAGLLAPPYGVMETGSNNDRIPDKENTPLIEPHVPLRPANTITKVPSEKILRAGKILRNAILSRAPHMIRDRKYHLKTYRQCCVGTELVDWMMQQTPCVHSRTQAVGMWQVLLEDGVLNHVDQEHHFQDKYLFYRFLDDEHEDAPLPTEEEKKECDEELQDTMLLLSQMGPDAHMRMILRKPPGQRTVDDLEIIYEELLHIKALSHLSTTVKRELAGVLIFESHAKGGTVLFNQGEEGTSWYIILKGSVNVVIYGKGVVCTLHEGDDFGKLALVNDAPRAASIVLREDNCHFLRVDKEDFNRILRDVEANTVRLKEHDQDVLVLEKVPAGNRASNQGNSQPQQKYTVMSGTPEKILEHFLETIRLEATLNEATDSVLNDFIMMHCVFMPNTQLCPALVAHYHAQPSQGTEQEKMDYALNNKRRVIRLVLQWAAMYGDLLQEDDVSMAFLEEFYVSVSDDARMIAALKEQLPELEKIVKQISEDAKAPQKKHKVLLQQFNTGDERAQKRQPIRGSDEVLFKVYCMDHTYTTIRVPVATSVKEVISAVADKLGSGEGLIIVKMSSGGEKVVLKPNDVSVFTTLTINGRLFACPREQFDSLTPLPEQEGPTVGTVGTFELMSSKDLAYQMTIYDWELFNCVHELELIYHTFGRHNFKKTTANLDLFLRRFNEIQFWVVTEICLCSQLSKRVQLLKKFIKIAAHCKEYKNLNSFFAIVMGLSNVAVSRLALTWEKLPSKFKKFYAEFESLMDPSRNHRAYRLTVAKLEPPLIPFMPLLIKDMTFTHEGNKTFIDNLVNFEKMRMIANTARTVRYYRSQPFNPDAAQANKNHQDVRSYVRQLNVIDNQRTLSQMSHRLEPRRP
Rap guanine nucleotide exchange factor 3 (Homo sapiens), sequence (O95398 whole entry, looked up): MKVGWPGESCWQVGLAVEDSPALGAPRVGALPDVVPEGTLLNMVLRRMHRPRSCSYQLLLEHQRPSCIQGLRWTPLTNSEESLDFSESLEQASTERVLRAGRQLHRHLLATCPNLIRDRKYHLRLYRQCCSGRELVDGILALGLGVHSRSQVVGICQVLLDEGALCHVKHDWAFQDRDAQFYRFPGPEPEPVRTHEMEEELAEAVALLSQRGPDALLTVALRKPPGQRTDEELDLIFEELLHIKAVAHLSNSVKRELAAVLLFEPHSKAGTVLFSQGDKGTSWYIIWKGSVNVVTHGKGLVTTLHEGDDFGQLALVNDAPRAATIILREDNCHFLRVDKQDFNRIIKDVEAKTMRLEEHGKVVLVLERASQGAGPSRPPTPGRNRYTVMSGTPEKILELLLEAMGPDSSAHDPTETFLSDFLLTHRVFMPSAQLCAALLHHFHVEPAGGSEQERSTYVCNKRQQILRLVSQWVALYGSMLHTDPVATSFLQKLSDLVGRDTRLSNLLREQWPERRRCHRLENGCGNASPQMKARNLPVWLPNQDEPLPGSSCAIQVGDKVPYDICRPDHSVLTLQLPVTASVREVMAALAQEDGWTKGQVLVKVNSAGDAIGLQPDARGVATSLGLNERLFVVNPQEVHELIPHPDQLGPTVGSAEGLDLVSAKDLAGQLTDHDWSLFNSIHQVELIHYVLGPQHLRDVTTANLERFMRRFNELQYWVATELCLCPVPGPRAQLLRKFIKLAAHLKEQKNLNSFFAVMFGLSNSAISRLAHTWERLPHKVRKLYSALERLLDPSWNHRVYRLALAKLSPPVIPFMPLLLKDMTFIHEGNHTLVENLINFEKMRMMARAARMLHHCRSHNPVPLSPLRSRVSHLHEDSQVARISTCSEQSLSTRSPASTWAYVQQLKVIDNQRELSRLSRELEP
Catechol O-methyltransferase (Homo sapiens), sequence (P21964 whole entry, looked up): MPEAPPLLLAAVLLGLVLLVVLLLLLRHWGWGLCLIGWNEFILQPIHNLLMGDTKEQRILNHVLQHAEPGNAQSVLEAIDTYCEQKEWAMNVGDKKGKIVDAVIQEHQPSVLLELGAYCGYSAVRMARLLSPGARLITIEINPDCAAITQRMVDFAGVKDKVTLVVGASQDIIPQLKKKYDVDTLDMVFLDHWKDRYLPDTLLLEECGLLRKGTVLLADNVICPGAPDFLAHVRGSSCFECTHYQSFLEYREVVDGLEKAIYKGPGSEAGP
Nicotinamide N-methyltransferase (Homo sapiens), sequence (P40261 whole entry, looked up): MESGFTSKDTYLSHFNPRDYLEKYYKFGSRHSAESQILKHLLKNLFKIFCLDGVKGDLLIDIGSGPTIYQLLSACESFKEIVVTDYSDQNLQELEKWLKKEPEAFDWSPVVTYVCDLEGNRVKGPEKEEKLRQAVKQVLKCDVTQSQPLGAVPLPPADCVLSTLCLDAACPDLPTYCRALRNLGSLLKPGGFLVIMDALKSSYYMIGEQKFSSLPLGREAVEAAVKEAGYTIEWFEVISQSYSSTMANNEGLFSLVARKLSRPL

C=CCc1ccccc1OCC(O)CNC(C)C (stereo not drawn)
inactive: Potency [1] | Potency [2] | Potency [4] | Potency (Papain (Carica papaya)) | Potency [5] | Potency [6]
active: Potency [3] 6.92 µM and 8.49 µM

CCCN1C[C@H](CSC)C[C@@H]2c3cccc4[nH]cc(c34)C[C@H]21
-0.209%: activity [7]
active: Potency [3] 55 nM
-3.93%: activity [9]
5.03%: activity change, negative = inhibition [8]
inactive: Potency [1] | Potency [2] | Potency [4] | Potency (Papain (Carica papaya)) | Potency [5]

CCN1CCc2nc(N)oc2CC1
inactive: Potency [1] | Potency [2] | Potency [3] | Potency [4] | Potency [5] | Potency [6]

CCN(Cc1ccncc1)C(=O)C(CO)c1ccccc1 (stereo not drawn)
inactive: Potency [1] | Potency [2] | Potency [3] | Potency (Papain (Carica papaya)) | Potency [5] | Potency [6]

CN1C(=O)CC[C@H]1c1cccnc1
inactive: Potency [1] | Potency [2] | Potency [3] | Potency [4] | Potency (Papain (Carica papaya)) | Potency [5] | Potency [6]

CC(=O)OCC1=C(C(=O)O)N2C(=O)[C@@H](NC(=O)Cc3cccs3)[C@H]2SC1
inactive: Potency [1] | Potency [2] | Potency [3] | Potency [4] | Potency (Papain (Carica papaya)) | Potency [5] | Potency [6]

COc1ccc([C@@H]2Sc3ccccc3N(CCN(C)C)C(=O)[C@@H]2OC(C)=O)cc1
inactive: Potency [1] | Potency [2] | Potency [3] | Potency (Papain (Carica papaya)) | Potency [5] | Potency [6]

NC(Cc1ccc(Cl)cc1)C(=O)O (stereo not drawn)
inactive: Potency [1] | % pathology change, negative = correction [2] -28% [at 0.369 µM] | activity change, negative = inhibition [3] 5.71% [at 0.91 µM] | activity change, negative = inhibition [4] 10.6% [at 0.91 µM] | Potency (Papain (Carica papaya)) | outcome [5] inactive [at 0.588 µM] | activity change, negative = cell killing [6] 2.13% [at 0.588 µM]

NC(=O)c1ncn([C@@H]2O[C@H](CO)[C@@H](O)[C@H]2O)c1O
inactive: Potency [1] | Potency [2] | Potency [3] | Potency (Papain (Carica papaya)) | Potency [5] | Potency [6]

CCCCNC(=O)NS(=O)(=O)c1ccc(C)cc1
inactive: Potency [1] | Potency [2] | Potency [3] | Potency (Papain (Carica papaya)) | Potency [5] | Potency [6]

NCCCNCCSP(=O)(O)O
inactive: Potency [1] | % pathology change, negative = correction [2] 18.3% [at 9.22 µM] | activity change, negative = inhibition [3] -0.206% [at 11.5 µM] | activity change, negative = inhibition [4] 13.8% [at 11.5 µM] | Potency (Papain (Carica papaya)) | outcome [5] inactive [at 9.23 µM] | activity change, negative = cell killing [6] 5.49% [at 9.23 µM]

Cc1scc2c1N(C(=O)CN1CCN(C)CC1)c1ccccc1NC2=O
inactive: Potency [1] | Potency [2] | Potency [3] | Potency (Papain (Carica papaya)) | Potency [5] | Potency [6]

CO[C@@]1(NC(=O)CSCC#N)C(=O)N2C(C(=O)O)=C(CSc3nnnn3C)CS[C@@H]21
inactive: Potency [1] | Potency [2] | Potency [3] | Potency [4] | Potency [5] | Potency [6]

O=C(CCNNC(=O)c1ccncc1)NCc1ccccc1
active: Potency [3] 15500 nM | Potency [4] 5.49 µM
inactive: Potency [1] | Potency [2] | Potency (Papain (Carica papaya)) | Potency [5] | Potency [6]

NC/C=C/C(=O)O
inactive: Potency [1] | Potency [2] | Potency [3] | Potency [4] | Potency (Papain (Carica papaya)) | Potency [5] | Potency [6]

CN(C(=O)CCCOc1ccc2[nH]c(=O)ccc2c1)C1CCCCC1
active: Potency [4] 13.8 µM
inactive: Potency [1] | Potency [2] | Potency [3] | Potency (Papain (Carica papaya)) | Potency [6]

CCN(CC)CCNC(=O)c1ccc(NC(C)=O)cc1
inactive: Potency [1] | Potency [2] | Potency [4] | Potency (Papain (Carica papaya)) | Potency [5] | Potency [6]

COCCc1ccc(OCC(O)CNC(C)C)cc1 (stereo not drawn)
inactive: Potency [1] | Potency [2] | Potency (Papain (Carica papaya)) | Potency [5] | Potency [6]

COc1ccc(CN(CCN(C)C)c2ccccn2)cc1
inactive: Potency [1] | Potency [2] | Potency (Papain (Carica papaya)) | Potency [5] | Potency [6]
active: Potency [3] 195 nM and 213 nM

Cc1cccc(C)c1NC(=O)C(C)N (stereo not drawn)
inactive: Potency [1] | Potency [2] | Potency [3] | Potency (Papain (Carica papaya)) | outcome [10] | Potency [11] | Potency [12] | Potency [13]

CSc1ccc(C(=O)c2[nH]c(=O)[nH]c2C)cc1
inactive: Potency [1] | Potency [2] | Potency [4] | Potency (Papain (Carica papaya)) | Potency [5] | Potency [6]

NC(N)=NC(=O)Cc1c(Cl)cccc1Cl
inactive: Potency [1] | Potency [2] | Potency [4] | Potency (Papain (Carica papaya))

CN(C)CCN(Cc1cccs1)c1ccccn1
inactive: Potency [1] | Potency [2] | Potency [4] | Potency (Papain (Carica papaya)) | Potency [5] | Potency [6]

CCN1CCC[C@H]1CNC(=O)c1c(O)c(Cl)cc(Cl)c1OC
inactive: Potency [1] | Potency [2] | Potency (Papain (Carica papaya)) | Potency [5] | Potency [6]

C[C@@H](O)[C@H]1C(=O)N2C(C(=O)O)=C(SCCN=CN)C[C@H]12
inactive: Potency [1] | Potency [2] | Potency [3] | Potency (Papain (Carica papaya)) | Potency [5] | Potency [6]

c1ccc2c(c1)CCCC2C1=NCCN1 (stereo not drawn)
inactive: Potency [1] | Potency [2] | Potency (Papain (Carica papaya)) | Potency [5] | Potency [6]

Cc1nnc(SCC2=C(C(=O)O)N3C(=O)[C@@H](NC(=O)Cn4cnnn4)[C@H]3SC2)s1
inactive: Potency [1] | Potency [2] | Potency (Papain (Carica papaya)) | Potency [5]

CC(C)NCC(O)c1cc(O)cc(O)c1 (stereo not drawn)
inactive: Potency [1] | Potency [2] | Potency [4] | Potency (Papain (Carica papaya)) | Potency [5] | Potency [6]
